# Values without a mark were called inactive. Calls come from the whole dose curve; as a rule, active = well fitted curve in the direction sought with a large enough effect in the repeat runs; inconclusive = weak or mixed curves; inactive = flat fitted curve, though single readings scatter.
# Experiment: qHTS assay to test for compound auto fluorescence at 535 nm (green) in HepG2 cells (AID 720675)
# Conditions: green autofluorescence 485/535 nm, 1 h; series mostly up to 91.3 µM; fluorescence, % of fluorescein control: at the top concentration
# Source text: National Center for Advancing Translational Sciences [NCATS]
# NIH Chemical Genomics Center [NCGC]
# U.S. Environmental Protection Agency [EPA]
# National Institutes of Environmental Health Sciences [NIEHS]
# National Toxicology Program [NTP]
# U.S. Food and Drug Administration [FDA]
# Compound auto fluorescence often interferes with screening of the compound library against various biological targets and signaling pathways. Some of these compounds may have fluorophoric properties. Such properties may interfere with the assay outputs resulting in false positives and/or negatives. To decrease such complications and ensure the compound activities are relevant in terms of biological response, the Tox21 10K compound library was screened for auto fluorescence.
# From the fluorophores used as reporter signals in our screening assays, the auto fluorescence equivalencies of compounds against three fluorophores have been evaluated: Triamterene, Fluorescein and Rose Bengal sodium for blue, green and red fluorescence, respectively. The fluorescence intensities were measured using Excitation/Emission wavelengths at 405/460nm, 485/535nm and 540/590nm for blue, green and red labels, respectively. This assay includes the green fluorescence data.
# Tox21 Assay Protocol Summary:
# 2,000 HepG2 cells in 5 uL of culture medium (MEM containing 10% FBS) per well were dispensed into black wall/clear bottom 1536-well plates using a Multidrop Combi Dispenser (ThermoFisher Scientific, Waltham, MA). The assay plates were incubated overnight at 37 C to allow cell attachment to the well bottom, followed by the transfer of 23 nL compound or DMSO vehicle by a pintool work station (Kalypsys , San Diego, CA). After the assay plates were incubated for 1 hr at 37 C and 5% CO2, fluorescence intensities in the assay plates were measured by an Envision (PerkinElmer, Shelton, CT) plate reader using three labels for measuring blue, green and red fluorescence at […] 460, 535 and 590 nm respectively.
# % is set by controls: 0 for no effect and ±100 for the full control effect.
row,Compound,"fluorescence, % of fluorescein control"
1,CCNC(=O)/C=C/c1cccc(Br)c1,-0.103% [at 46 µM]
2,CC1=NN(c2ccc(S(=O)(=O)O)cc2)C(=O)C1N=Nc1ccccc1 (stereo not given),-0.0673%
3,COc1cc(C=O)ccc1OC(=O)C(C)C,0.0181%
4,CCC(O)C(C)(C)C (stereo not given),0.0125% [at 95.7 µM]
5,CCOC(=O)CC#N,-0.0861%
6,Cc1c(C(C)C)c(=O)n(-c2ccccc2)n1C,-0.125% [at 46 µM]
7,CCOC(=O)CCc1ccccc1,0.0662%
8,Nc1c(NC/C=C\COc2cc(CN3CCCCC3)ccn2)c(=O)c1=O,-0.0734% [at 46 µM]
9,SCCSCCS,0.0176%
10,CCN(Cc1cccc(S(=O)(=O)O)c1)c1ccccc1,-0.0258%
11,CN(C1CCCCC1)S(=O)(=O)c1ccccc1N,-0.161%
12,CCCCCC1CCCC(=O)O1 (stereo not given),0.0213%
13,NC(=O)NC(=O)Cc1ccccc1,0.0274% [at 46 µM]
14,CCN(CCO)c1cccc(C)c1,-0.0922%
15,CC(=O)OCCCc1ccccc1,-0.0851%
16,CN(C)CCOCCN(C)CCO,0.0237%
17,CCC(C)N (stereo not given),-0.0464%
18,Cc1cc(C)cc([N+](=O)[O-])c1,0.0515% [at 95.7 µM]
19,C=CCOCC(CO)(COCC=C)COCC=C,0.0755%
20,C[Si]1(C)N[Si](C)(C)N[Si](C)(C)N1,-0.0079%

row,Compound,"fluorescence, % of fluorescein control"
1,Nc1ccc(/C=C/c2ccc(N)cc2S(=O)(=O)O)c(S(=O)(=O)O)c1,0.0234% [at 46 µM]
2,NC(=O)C1(N2CCCCC2)CCN(CCCC(=O)c2ccc(F)cc2)CC1,-0.207% [at 46 µM]
3,C=CCOc1c(Br)cc(Br)cc1Br,-0.0435%
4,CCCCOC(=O)C(=O)OCCCC,0.0002%
5,CC(C)=CC(C)(C)C,-0.0098%
6,CCC1COC(=O)O1 (stereo not given),0.016%
7,O=C(O)c1c(Cl)ccc(Cl)c1Cl,-0.0558%
8,CCC(=O)OCCC(C)CCC=C(C)C (stereo not given),-0.0448%
9,NS(=O)(=O)c1cc2c(cc1Cl)NC(CC1CCCC1)NS2(=O)=O (stereo not given),-0.0768% [at 18.6 µM]
10,Nc1ccnc(=O)[nH]1,0.032%
11,Cc1nc2ccccc2c(=O)o1,0.0739%
12,Cc1ccc2c(c1)c1c3n2CCNC3CCC1 (stereo not given),0.0839% [at 46 µM]
13,Cc1oc(=O)oc1CN1CCN(c2cc3c(cc2F)c(=O)c(C(=O)O)c2n3C(C)S2)CC1 (stereo not given),-0.0515% [at 46 µM]
14,O=S1(=O)CCCC1,-0.175%
15,CCOC(=O)CCCCCCCCC(=O)OCC,0.0637%
16,CC(C)SCc1ccco1,-0.0115% [at 46 µM]
17,O=CN1CCOCC1,-0.115%
18,NS(=O)(=O)c1ccc(Cl)c(S(N)(=O)=O)c1,-0.0226% [at 46 µM]
19,CO[Si](CCCCl)(OC)OC,-0.0261%
20,CC(C)COC(=O)CCCCC(=O)OCC(C)C,-0.0709%
